# According to PMC11062922 (Nature Chemical Biology, 2023):
# Like-named read-outs stand apart in the source and are kept apart here.
# Tests used:
# Parameters in all cases: species or system human, MV4-11 + K-562 + COLO205 + SK-N-BE2 + OVCAR-8
# FGFR1 = details: read-out: apparent Kd, n = 1
# FYN = details: read-out: apparent Kd, n = 1
# IRAK4 = details: read-out: apparent Kd, n = 1
# MAP4K1 = details: read-out: apparent Kd, n = 1
# STK26 = details: read-out: apparent Kd, n = 1
# ATR = details: read-out: apparent Kd; compound concentrations:100 nM and 1000 nM (sheet 'Samples'); n = 1
# FRK = details: read-out: apparent Kd, n = 1
# PRKCB = details: read-out: apparent Kd, n = 1
# ACAD11 = details: read-out: apparent Kd, n = 1
# MAPKAPK2 = details: read-out: apparent Kd, n = 1
# NLK = details: read-out: apparent Kd, n = 1
# ULK3 = details: read-out: apparent Kd, n = 1
# CDK5 = details: read-out: apparent Kd, compound concentrations: 100 nM and 1000 nM (sheet 'Samples'), n = 1
# JAK1 = details: read-out: apparent Kd, compound concentrations: 100 nM and 1000 nM (sheet 'Samples'), n = 1
# [1] = compound concentrations:100 nM and 1000 nM (sheet 'Samples')
structure (smiles),measurement,setting,value
CNC(=O)c1ccccc1Nc1nc(Nc2ccc(N3CCOCC3)cc2)ncc1Cl.Cl [GSK1576028A],potency estimated from few doses,FGFR1; [1],844 nM
same,potency estimated from few doses,FYN; [1],369 nM
same,potency estimated from few doses,IRAK4; [1],593 nM
same,potency estimated from few doses,MAP4K1; [1],387 nM
same,potency estimated from few doses,STK26; [1],1360 nM
CN1C[C@@H]2Cn3c(c(C4=C(c5cn(C)c6ccccc56)C(=O)NC4=O)c4ccccc43)C[C@H]2C1.Cl [RO0320234-001],potency estimated from few doses,ATR,438 nM
same,potency estimated from few doses,FRK; [1],290 nM
same,potency estimated from few doses,FYN; [1],209 nM
same,potency estimated from few doses,"PRKCB; compound concentrations: 100 nM and 1000 nM (sheet 'Samples'), CATDS: 3.7076657703329602E-2",28.4 nM
CCOC(=O)N1CCC(n2cnc(-c3ccc(F)cc3)c2-c2ccnc(N)n2)CC1 [SB-219952],potency estimated from few doses,"ACAD11; compound concentrations: 100 nM and 1000 nM (sheet 'Samples'), CATDS: 8.6091938729062605E-3",1330 nM
same,potency estimated from few doses,"FGFR1; compound concentrations: 100 nM and 1000 nM (sheet 'Samples'), CATDS: 8.7030488552416706E-3",1280 nM
same,potency estimated from few doses,"FRK; compound concentrations: 100 nM and 1000 nM (sheet 'Samples'), CATDS: 9.3147950048740498E-3",1050 nM
same,potency estimated from few doses,"MAPKAPK2; compound concentrations: 100 nM and 1000 nM (sheet 'Samples'), CATDS: 4.5642459422858099E-2",60.7 nM
same,potency estimated from few doses,"NLK; compound concentrations: 100 nM and 1000 nM (sheet 'Samples'), CATDS: 4.0230749785041403E-2",72.7 nM
same,potency estimated from few doses,"ULK3; compound concentrations: 100 nM and 1000 nM (sheet 'Samples'), CATDS: 8.4106356024223894E-3",1430 nM
CCn1c(-c2nonc2N)nc2c(C#CC(C)(C)O)nc(OCCN)cc21.CCn1c(-c2nonc2N)nc2c(C#CC(C)(C)O)nc(OCCN)cc21.Cl.Cl [GSK902056A],potency estimated from few doses,PRKCB; [1],1980 nM
CC(C)N1CCC(n2cnc(-c3ccc(F)cc3)c2-c2ccnc(N)n2)CC1 [SB-223132],potency estimated from few doses,FGFR1; [1],2190 nM
same,potency estimated from few doses,MAPKAPK2; [1],7.02 nM
same,potency estimated from few doses,NLK; [1],195 nM
Cl.Cl.NCC(C(=O)Nc1cc(Br)c(-c2ccnc3[nH]ccc23)s1)c1ccccc1.NCC(C(=O)Nc1cc(Br)c(-c2ccnc3[nH]ccc23)s1)c1ccccc1 (stereo not shown) [GSK1269851A],potency estimated from few doses,ACAD11; [1],1260 nM
same,potency estimated from few doses,ATR,889 nM
same,potency estimated from few doses,FGFR1; [1],1730 nM
same,potency estimated from few doses,FRK; [1],846 nM
same,potency estimated from few doses,FYN; [1],680 nM
COc1ccc(Nc2ncc(C#N)c(Nc3ccccc3C(N)=O)n2)cc1N1CCN(C)CC1.Cl [GSK1558669A],potency estimated from few doses,CDK5; CATDS: 1.3495473564992901E-2,85 nM
same,potency estimated from few doses,"FGFR1; compound concentrations: 100 nM and 1000 nM (sheet 'Samples'), CATDS: 1.43157906499466E-2",74.1 nM
same,potency estimated from few doses,"FYN; compound concentrations: 100 nM and 1000 nM (sheet 'Samples'), CATDS: 8.8706126087949692E-3",276 nM
same,potency estimated from few doses,"IRAK4; compound concentrations: 100 nM and 1000 nM (sheet 'Samples'), CATDS: 1.0871423307460401E-2",148 nM
same,potency estimated from few doses,JAK1; CATDS: 1.7272230930398098E-2,49.5 nM
same,potency estimated from few doses,"MAP4K1; compound concentrations: 100 nM and 1000 nM (sheet 'Samples'), CATDS: 8.9293608568362503E-3",270 nM
same,potency estimated from few doses,"STK26; compound concentrations: 100 nM and 1000 nM (sheet 'Samples'), CATDS: 6.0521031511701004E-3",1650 nM
same,potency estimated from few doses,"ULK3; compound concentrations: 100 nM and 1000 nM (sheet 'Samples'), CATDS: 2.8443328776369899E-2",20 nM
O=C1N=C(NCCc2ccc(Cl)cc2)S/C1=C\c1ccc2ncccc2c1 [RO4498479-000],potency estimated from few doses,"ACAD11; compound concentrations: 100 nM and 1000 nM (sheet 'Samples'), CATDS: 8.46933106207029E-3",852 nM
same,potency estimated from few doses,"FGFR1; compound concentrations: 100 nM and 1000 nM (sheet 'Samples'), CATDS: 8.1769993071202692E-3",946 nM
same,potency estimated from few doses,"FRK; compound concentrations: 100 nM and 1000 nM (sheet 'Samples'), CATDS: 1.0205973298365501E-2",530 nM
same,potency estimated from few doses,"FYN; compound concentrations: 100 nM and 1000 nM (sheet 'Samples'), CATDS: 1.0262385049400099E-2",523 nM
same,potency estimated from few doses,JAK1; CATDS: 7.5180270628035497E-3,1240 nM
same,potency estimated from few doses,"ULK3; compound concentrations: 100 nM and 1000 nM (sheet 'Samples'), CATDS: 8.2720873677068606E-3",913 nM
Cc1ccc2c(-c3ccncc3)c(-c3ccc(F)cc3)nn2c1.Cl [GW461484A],potency estimated from few doses,ATR,838 nM
same,potency estimated from few doses,FRK; [1],887 nM
same,potency estimated from few doses,FYN; [1],1170 nM
same,potency estimated from few doses,MAPKAPK2; [1],573 nM
Cl.NCc1ccc(-c2nc(-c3ccc(Cl)c(O)c3)c(-c3ccncc3)[nH]2)cc1 [SB-476429-A],potency estimated from few doses,MAPKAPK2; [1],94.8 nM
Cc1ccc(Nc2ccnc(Nc3ccc4c(c3)CS(=O)(=O)C4)n2)cc1O.Cl [GW579362A],potency estimated from few doses,CDK5; CATDS: 3.4142296648309298E-2,844 nM
same,potency estimated from few doses,"NLK; compound concentrations: 100 nM and 1000 nM (sheet 'Samples'), CATDS: 6.6652285634060698E-2",208 nM
same,potency estimated from few doses,"ULK3; compound concentrations: 100 nM and 1000 nM (sheet 'Samples'), CATDS: 3.7183394564858599E-2",681 nM
Cc1cccc2c(-c3ccncn3)c(-c3ccc(F)cc3)nn12 [GW515532X],potency estimated from few doses,"MAPKAPK2; compound concentrations: 100 nM and 1000 nM (sheet 'Samples'), CATDS: 0.245203674473806",1400 nM
O=C1NC(=O)C(N2CCc3ccccc32)=C1c1ccccc1Cl [SB-373598],potency estimated from few doses,ATR,605 nM
same,potency estimated from few doses,FGFR1; [1],1250 nM
same,potency estimated from few doses,FRK; [1],330 nM
same,potency estimated from few doses,FYN; [1],250 nM
same,potency estimated from few doses,ULK3; [1],1450 nM
